A short description of test [1]: anti-His antibody binders, primary screen, artefact control for SMM control protein annotation, biochemical, small-molecule microarray, 635 nm fluorescence (AID 1128).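 Note: score merges feature fluorescence with signal-to-noise for each printed compound spot.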 Conditions: anti-His Alexa647 antibody binding, higher = more signal.
The subject of test [2] is Human papillomavirus type 1a E7 protein (residues 1-88). Kind of test: HPV1a E7 small-molecule binders, primary screen, biochemical, small-molecule microarray, residues 1-88, 635 nm (AID 1129). Conditions: small-molecule microarray binding, fluorescence 635 nm; higher = more signal.
In test [3] the target is Focal adhesion kinase 1 (Homo sapiens) (UniProt Q05397). Briefly: small-molecule microarray binders of FAK, primary screen, biochemical, 635/667 nm fluorescence, BSA, DTT (AID 1130).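 Note: composite of spot emission at 667 nm and signal to noise over triplicate slides.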 Conditions: PTK2 binding, 635 nm fluorescence, higher = more signal.
Focal adhesion kinase 1 (Homo sapiens), sequence (Q05397 whole entry, looked up): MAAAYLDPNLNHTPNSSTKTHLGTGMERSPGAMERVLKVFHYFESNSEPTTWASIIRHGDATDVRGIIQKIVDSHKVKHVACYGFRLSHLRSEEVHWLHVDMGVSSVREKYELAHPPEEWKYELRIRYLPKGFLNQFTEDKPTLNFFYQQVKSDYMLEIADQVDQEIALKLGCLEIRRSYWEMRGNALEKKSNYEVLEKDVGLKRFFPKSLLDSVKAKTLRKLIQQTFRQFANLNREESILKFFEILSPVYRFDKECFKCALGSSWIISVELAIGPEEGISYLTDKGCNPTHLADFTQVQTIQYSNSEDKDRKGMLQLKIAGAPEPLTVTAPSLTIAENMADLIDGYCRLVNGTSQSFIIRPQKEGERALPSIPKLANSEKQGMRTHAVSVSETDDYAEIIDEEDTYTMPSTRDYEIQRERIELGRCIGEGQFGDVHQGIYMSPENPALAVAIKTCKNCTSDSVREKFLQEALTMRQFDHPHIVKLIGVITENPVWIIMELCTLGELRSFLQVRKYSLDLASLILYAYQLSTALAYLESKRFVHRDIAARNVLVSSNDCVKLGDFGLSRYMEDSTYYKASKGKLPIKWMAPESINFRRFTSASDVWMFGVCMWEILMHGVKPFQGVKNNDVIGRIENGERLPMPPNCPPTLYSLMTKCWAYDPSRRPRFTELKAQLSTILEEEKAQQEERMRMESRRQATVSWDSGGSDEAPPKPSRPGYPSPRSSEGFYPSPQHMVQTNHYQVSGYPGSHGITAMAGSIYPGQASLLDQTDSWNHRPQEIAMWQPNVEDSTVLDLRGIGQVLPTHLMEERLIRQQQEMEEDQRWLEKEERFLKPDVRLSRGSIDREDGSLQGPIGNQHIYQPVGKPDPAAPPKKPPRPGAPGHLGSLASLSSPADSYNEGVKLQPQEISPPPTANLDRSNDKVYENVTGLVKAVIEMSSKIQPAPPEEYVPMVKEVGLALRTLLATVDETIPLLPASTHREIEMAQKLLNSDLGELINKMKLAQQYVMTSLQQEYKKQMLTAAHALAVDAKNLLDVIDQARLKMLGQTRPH
The subject of test [4] is Fibrinogen (Alexa647-labelled). Briefly: fibrinogen binders on compound microarrays, profiling panel, artefact control for SMM control-protein annotation, biochemical, small-molecule microarray, 635/667 nm fluorescence (AID 1131).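 Note: z-score merges 667 nm fluorescence with per-spot signal-to-noise over triplicate slides.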 Conditions: fibrinogen-A647 binding fluorescence, higher = more signal.
The target in test [5] is Follistatin (Homo sapiens) (UniProt P19883). Kind of test: follistatin binders on small-molecule microarrays, primary screen, biochemical, small-molecule microarray, 635/667 nm fluorescence (AID 1132). The note with it: FST binding, 635 nm fluorescence, higher = more signal.
Follistatin (Homo sapiens), sequence (P19883 whole entry, looked up): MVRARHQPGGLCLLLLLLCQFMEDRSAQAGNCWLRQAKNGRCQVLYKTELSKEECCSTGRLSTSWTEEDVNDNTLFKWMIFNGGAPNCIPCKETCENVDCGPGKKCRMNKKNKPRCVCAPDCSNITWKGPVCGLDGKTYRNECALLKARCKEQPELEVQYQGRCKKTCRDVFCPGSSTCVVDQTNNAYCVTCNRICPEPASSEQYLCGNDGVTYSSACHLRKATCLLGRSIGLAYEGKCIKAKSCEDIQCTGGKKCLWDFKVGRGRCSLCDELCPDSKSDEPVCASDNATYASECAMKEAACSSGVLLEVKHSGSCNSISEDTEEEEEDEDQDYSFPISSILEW
In test [6] the target is Fibroblast growth factor 2 (Homo sapiens) (UniProt P09038). Briefly: FGF2 binders on small-molecule microarrays, primary screen, biochemical, small-molecule microarray, 635/667 nm fluorescence (AID 1133). Conditions: small-molecule microarray binding, FGF2, fluorescence 635/667; higher = more signal.
Fibroblast growth factor 2 (Homo sapiens), sequence (P09038 whole entry, looked up): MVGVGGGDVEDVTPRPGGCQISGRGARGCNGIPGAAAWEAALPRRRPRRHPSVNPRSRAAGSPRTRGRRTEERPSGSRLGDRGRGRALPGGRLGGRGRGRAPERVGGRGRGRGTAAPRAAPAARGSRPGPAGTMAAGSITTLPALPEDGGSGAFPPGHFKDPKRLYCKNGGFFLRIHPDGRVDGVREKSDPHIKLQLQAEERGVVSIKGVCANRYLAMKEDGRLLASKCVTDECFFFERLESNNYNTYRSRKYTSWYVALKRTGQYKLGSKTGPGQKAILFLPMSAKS
A short description of test [7]: mitochondrial membrane potential change in A549 cells, profiling panel, cell-based, JC-1 fluorescence, basal, 24 h, 100 nL (AID 1138).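 Note: A549 lung adenocarcinoma cells under basal conditions with no added stimulus; test concentration not given here.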 Conditions: higher = more signal.
The test system of a further test is Lefty1. Briefly: Lefty1 binders on small-molecule microarrays, primary screen, biochemical, small-molecule microarray, 635/667 nm fluorescence (AID 1139). Conditions: small-molecule microarray binding, fluorescence 635/667; higher = more signal.
Test [8] deals with wheat germ agglutinin (Triticum aestivum), Alexa647-labelled. Kind of test: wheat germ agglutinin binders on compound microarrays, profiling panel, artefact control for SMM control-protein annotation, biochemical, small-molecule microarray, 635/667 nm fluorescence (AID 1140).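 Note: score merges 667 nm feature emission with signal to noise over triplicate slides.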 The note with it: WGA-A647 binding, 635 nm fluorescence, higher = more signal.
In test [9] the target is Luciferin 4-monooxygenase (Photinus pyralis) (UniProt P08659). Briefly: firefly luciferase enzyme inhibitors, primary screen, biochemical, luminescence, purified enzyme, 2006 set (AID 1141).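 Note: cell-free assay with purified firefly luciferase at 100 ng per well in PBS; test concentration not given here.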 The note with it: SteadyGlo luminescence, 30 min, higher = more signal, called active from +8 up or from −8 down.
Luciferin 4-monooxygenase (Photinus pyralis), sequence (P08659 whole entry, looked up): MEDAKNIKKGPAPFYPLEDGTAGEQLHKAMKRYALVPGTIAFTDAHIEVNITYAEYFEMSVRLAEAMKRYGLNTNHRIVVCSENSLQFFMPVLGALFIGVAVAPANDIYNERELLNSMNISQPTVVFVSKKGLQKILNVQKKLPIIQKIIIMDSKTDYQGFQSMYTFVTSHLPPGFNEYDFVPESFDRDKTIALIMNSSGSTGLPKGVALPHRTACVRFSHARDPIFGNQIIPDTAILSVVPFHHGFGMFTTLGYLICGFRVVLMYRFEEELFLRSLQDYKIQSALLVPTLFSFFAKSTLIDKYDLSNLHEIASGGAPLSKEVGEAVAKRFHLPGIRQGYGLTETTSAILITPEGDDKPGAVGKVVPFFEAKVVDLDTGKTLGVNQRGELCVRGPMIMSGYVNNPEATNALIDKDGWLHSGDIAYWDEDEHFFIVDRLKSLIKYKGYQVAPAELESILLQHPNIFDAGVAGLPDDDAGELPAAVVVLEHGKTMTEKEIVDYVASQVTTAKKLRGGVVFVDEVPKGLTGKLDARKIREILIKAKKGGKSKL
Test [10] has as its system Wnt5a (protein binding on small-molecule microarray). Briefly: Wnt5a binders on small-molecule microarray, primary screen, biophysical, 635/667 nm fluorescence (AID 1142).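 Note: fluorescence read at 667 nm with signal to noise per printed feature.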 The note with it: 635 nm fluorescence, higher = more signal.
Test [11] in a line: cell viability in Huh7 cells, primary screen, cytotoxicity control for HCV replication inhibitor project, CellTiter-Glo luminescence, basal, 48 h (AID 1143).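 Note: Huh7 hepatoma cells carrying a hepatitis C replication reporter with no stimulus; test concentration not given here.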 Conditions: Huh7 HCV replicon, higher = more signal, called active from +8 up or from −8 down. In general terms: In ATP-based viability assays light output follows the ATP content of the culture.
The nature of test [12]: P. aeruginosa biofilm formation inhibitors, primary screen, PAO1 strain, BacTiter-Glo luminescence, LB-PBS (AID 1144). Conditions: 12 h, higher = more signal.
Test [13] in a line: CREB reporter modulators without forskolin, primary screen, cell-based, PC12, CRE-LacZ reporter, unstimulated (AID 1145). Conditions: no forskolin, luminescence, 4.5 h, higher = more signal, called active from +8 up or from −8 down.
The nature of test [14]: CREB reporter modulators under forskolin, primary screen, cell-based, PC12, CRE-LacZ reporter, forskolin-stimulated (AID 1146).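 Note: PC12 cells with 6xCRE LacZ reporter stimulated by forskolin 10 µM; beta-galactosidase reporter signal reflecting CREB driven transcription.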 The note with it: luminescence, 4.5 h, higher = more signal, called active from +8 up or from −8 down.
Test [15] deals with Streptavidin (Streptomyces avidinii) (UniProt P22629). Briefly: streptavidin binders on small-molecule microarray, primary screen, artefact control for SMM compound annotation, biophysical, 635/667 nm fluorescence (AID 1147).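 Note: signal reflects streptavidin binding to arrayed compounds as a control protein.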 The note with it: streptavidin binding, higher = more signal.
Streptavidin (Streptomyces avidinii), sequence (P22629 whole entry, looked up): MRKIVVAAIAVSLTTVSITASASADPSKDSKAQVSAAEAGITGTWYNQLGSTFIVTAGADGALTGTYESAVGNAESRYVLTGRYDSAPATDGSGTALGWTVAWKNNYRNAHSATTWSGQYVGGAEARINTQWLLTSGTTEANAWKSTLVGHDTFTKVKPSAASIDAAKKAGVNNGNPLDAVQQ
Test [16] is described as follows: small-molecule binders of probe aInhba, primary screen, biochemical, small-molecule microarray, 635/667 nm fluorescence (AID 1148).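 Note: score merges 667nm spot fluorescence with signal-to-noise for antibody binding to printed compounds.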 The note with it: higher = more signal.
Test [17] addresses Torsin-1A (Homo sapiens) (UniProt O14656). Briefly: torsin A binders from cell lysate, primary screen, small-molecule microarray, wild-type, 635/667 nm (AID 1149). The note with it: COS7 hTOR1A-WT lysate, 635 nm fluorescence, higher = more signal.
Test [18] has the same target. Briefly: small-molecule binders of mutant TOR1A in lysate, primary screen, cell lysate, small-molecule microarray, COS7 lysate, 635/667 nm fluorescence (AID 1150).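 Note: score pools 667 nm emission and signal to noise measuring lysate protein binding.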 Conditions: COS7 hTOR1A mutant lysate, 635 nm fluorescence, higher = more signal.
The test system of test [19] is Sonic hedgehog protein (Shh). Kind of test: small-molecule binders of Shh protein, primary screen, biochemical, small-molecule microarray, 635/667 nm fluorescence (AID 1151).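 Note: Shh protein binding to compounds spotted on small-molecule microarray slides; score combines spot fluorescence intensity with signal-to-noise across triplicate slides.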 The note with it: small-molecule microarray binding, 635 nm fluorescence; higher = more signal.

Active and inactive are the calls of the source. Unless noted, the rule behind the calls is not given here.

Torsin-1A (Homo sapiens), sequence (O14656 whole entry, looked up): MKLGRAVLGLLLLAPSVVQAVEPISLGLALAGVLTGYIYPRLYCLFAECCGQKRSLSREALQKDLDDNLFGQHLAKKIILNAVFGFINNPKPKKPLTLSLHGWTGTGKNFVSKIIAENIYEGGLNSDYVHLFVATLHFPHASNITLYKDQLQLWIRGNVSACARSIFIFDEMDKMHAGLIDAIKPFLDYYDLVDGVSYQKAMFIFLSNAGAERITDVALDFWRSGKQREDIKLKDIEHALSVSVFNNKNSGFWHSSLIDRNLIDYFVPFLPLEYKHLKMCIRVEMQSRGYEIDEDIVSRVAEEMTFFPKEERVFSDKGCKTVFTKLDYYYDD

As to `C=CC[C@@]1(C(=O)O)N=C(c2ccc(OCCCO)cc2)O[C@@H]1c1ccccc1CN=[N+]=[N-]`, the composite z-score is 0.706 in test [1]; 0.86 in [2]; 0.518 in test [3]; 0.68 in [4]; 0.939 in test [5]; 0.381 in test [6]. Besides, the composite z-score in the test on Lefty1 was 0.588; in [8], 1.24; in test [10], 0.229; in test [15], 1.93; in test [16], -0.0736; in the test with Torsin-1A (Homo sapiens) [17], -0.0975. For the same compound, the composite z-score with Torsin-1A (Homo sapiens) [18] is 0.884; in test [19] it was 0.582. Besides, the z-score in test [7] is -0.472; in [9] it was -0.926 (inactive); in [11], -1.9 (inactive); in [12] it was -1.6 (inactive); in test [13] it was -0.183 (inactive); in test [14], -1.13 (inactive).
`COc1ccc(CC[C@H](O)c2cccc(OCC(=O)OC(C)(C)C)c2)cc1`: the composite z-score is 0.697 in test [1]; 1.01 in test [2]; 0.464 in test [3]; 1.04 in test [4]; 1.02 in test [5]; 0.625 in test [6]. For the same compound, the composite z-score was found to be 1.01 in the test on Lefty1; 0.906 in [8]; 0.42 in [10]; 1.77 in test [15]; 0.156 in [16]; 0.584 with Torsin-1A (Homo sapiens) [17]. For the same compound, the values for the composite z-score (with Torsin-1A (Homo sapiens) [18]; in [19]) were 0.977 and 1.37, respectively. For the same compound, the z-score in test [7] was 0.383; in [9], 0.275 (inactive); in [11], -3.93 (inactive); in test [12] it was -0.0717 (inactive); in [13], 0.595 (inactive); in [14] it was -0.251 (inactive).
For the compound `C=CC(CO)NC(=O)OCC1c2ccccc2-c2ccccc21` (stereo not given), the composite z-score in test [1] was 0.311; in [2], 0.421; in test [3], 0.476; in test [4], 0.578; in test [5] it was 0.763; in test [6], 0.415. The composite z-score in the test with Lefty1 is 0.618; in test [8] it was -0.105; in test [10] it was 0.237; in [15] it was 0.0333; in [16], -0.183; in the test with Torsin-1A (Homo sapiens) [17], 0.743. Further, the composite z-score came out at 0.724 with Torsin-1A (Homo sapiens) [18] and 0.775 in [19]. Besides, the z-score in test [7] is 0.02; in [9], -0.409 (inactive); in test [11] it was 0.0812 (inactive); in test [12] it was 0.219 (inactive); in [13], 1.03 (inactive); in test [14], 0.584 (inactive).
`CCC(CC)C(O)C1C=CC2C(=O)N(C)C(=O)C2N1N1CCCCC1` (stereo not given): the composite z-score in test [1] is 2.05; in test [2], 1.23; in [3], -0.0333; in test [4], 0.967; in [5] it was 1.33; in [6], 0.406. Besides, the composite z-score with Lefty1 amounted to 0.831; in test [8], 1.12; in [10], 0.323; in test [15], 1.51; in test [16] it was 0.3; with Torsin-1A (Homo sapiens) [17] it was 0.504. Further, the composite z-score was 0.844 with Torsin-1A (Homo sapiens) [18] and 0.959 in test [19]. Moreover, the z-score in [7] was 0.309; in [9], -0.203 (inactive); in test [11], 0.374 (inactive); in test [12], -0.328 (inactive); in test [13], 0.0501 (inactive); in test [14] it was 1.06 (inactive).
With `C=C(COC)C(=O)CC[C@@H](OC(C)=O)c1ccc(OCCO)cc1`, the composite z-score is 0.476 in test [1]; -0.358 in [2]; -0.822 in test [3]; -0.467 in test [4]; 1.25 in [5]; 0.945 in test [6]. Also, the composite z-score with Lefty1 is 0.843; in test [8] it was 0.774; in [10], 0.284; in [15], -0.0368; in test [16], -0.0523; with Torsin-1A (Homo sapiens) [17], 1.82. The composite z-score was -0.241 in the test with Torsin-1A (Homo sapiens) [18] and 1.64 in test [19]. Also, the z-score in test [7] was -0.576; in test [9], -1.73 (inactive); in test [11], -0.354 (inactive); in [12], -0.176 (inactive); in test [13], 0.625 (inactive); in test [14], 8.41 (active).
Consider `COCCOC(=O)N1C(=O)[C@@]2(c3cc(C#CCCO)ccc31)[C@H](c1ccc(O)cc1)N1[C@H](c3ccccc3)[C@H](c3ccccc3)OC(=O)[C@H]1[C@@H]2C(=O)N1CCc2cc(OC)c(OC)cc2C1`, for which the composite z-score was 0.432 in [1]; 1.25 in test [2]; 0.514 in test [3]; 0.81 in test [4]; 1.36 in test [5]; 1.59 in [6]. In addition, the composite z-score with Lefty1 is 1.36; in test [8], 1.03; in [10], 0.565; in [15] it was 0.354; in test [16] it was 0.628; with Torsin-1A (Homo sapiens) [17], 1.07. Also, the figures for the composite z-score (in the test with Torsin-1A (Homo sapiens) [18]; in test [19]) were 0.761 and 1.32, respectively. For the same compound, the z-score in [7] is 0.257; in [9] it was 0.298 (inactive); in test [11], 0.0501 (inactive); in test [12], -0.883 (inactive); in test [13], -0.0647 (inactive); in test [14], -1.05 (inactive).

These data come from PubChem BioAssay.
